From the supplement of paper PMC10849652
The full data set covers some 7,900 targets. This sample favours those with a hit. About 0.6% of all pairs of compound and target were hits.

Experiments:
Test in all cases: log2 fold change, soluble protein after heating vs DMSO (PISA); higher = thermal stabilisation; K562 cells, 10 uM, 30 min; active = over 0.2 and 3.5 SD of the protein, either way, in both replicates (recomputed)
[1] = molecular target: YWHAB (UniProt P31946)
Summary of the method: (§1)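 Thermal stability values are relative to control samples and come from duplicates. They are expressed as log2 fold changes. For measurement, K562 cells (2×10^6 cells/mL) received 10 μM compound for 30 min, and aliquots were heated for 3 min over 48°C-58°C, pooled, and extracted at 4°C in PBS with 0.5% NP-40. Soluble protein, the supernatant after 21,000xg for 90 min, was quantified by TMTpro 16plex LC-MS/MS with equalised channel sums.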

[2] = molecular target: YWHAQ (UniProt P27348)
Summary of the method: as §1

[3] = molecular target: YWHAZ (UniProt E7ESK7)
Summary of the method: as §1

[4] = molecular target: YWHAZ (UniProt P63104)
Chain of YWHAZ (UniProt P63104) (P63104 whole entry, looked up): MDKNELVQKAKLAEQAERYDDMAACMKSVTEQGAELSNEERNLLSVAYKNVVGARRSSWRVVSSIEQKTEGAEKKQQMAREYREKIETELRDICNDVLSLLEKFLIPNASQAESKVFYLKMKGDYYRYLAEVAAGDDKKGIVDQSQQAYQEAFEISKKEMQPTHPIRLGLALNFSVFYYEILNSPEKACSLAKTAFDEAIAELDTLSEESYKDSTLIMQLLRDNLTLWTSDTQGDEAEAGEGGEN
Summary of the method: as §1

[5] = molecular target: YY1 (UniProt P25490)
Chain of YY1 (P25490 whole entry, looked up): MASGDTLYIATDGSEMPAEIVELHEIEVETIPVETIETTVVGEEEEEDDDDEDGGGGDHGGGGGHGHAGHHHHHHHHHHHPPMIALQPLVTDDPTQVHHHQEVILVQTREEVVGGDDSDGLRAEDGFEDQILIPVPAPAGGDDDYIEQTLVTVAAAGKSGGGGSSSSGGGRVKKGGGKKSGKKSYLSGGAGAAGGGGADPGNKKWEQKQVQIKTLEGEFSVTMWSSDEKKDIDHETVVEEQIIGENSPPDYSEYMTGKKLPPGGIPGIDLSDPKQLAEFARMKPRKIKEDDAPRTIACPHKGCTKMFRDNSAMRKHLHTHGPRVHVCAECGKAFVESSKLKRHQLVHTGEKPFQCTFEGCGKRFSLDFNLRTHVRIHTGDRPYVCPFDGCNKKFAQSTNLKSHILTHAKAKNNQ
Summary of the method: as §1

[6] = molecular target: ZADH2 (UniProt Q8N4Q0)
Summary of the method: as §1

[7] = molecular target: ZBTB21 (UniProt Q9ULJ3)
Summary of the method: as §1

[8] = molecular target: ZBTB43 (UniProt O43298)
Chain of ZBTB43 (O43298 whole entry, looked up): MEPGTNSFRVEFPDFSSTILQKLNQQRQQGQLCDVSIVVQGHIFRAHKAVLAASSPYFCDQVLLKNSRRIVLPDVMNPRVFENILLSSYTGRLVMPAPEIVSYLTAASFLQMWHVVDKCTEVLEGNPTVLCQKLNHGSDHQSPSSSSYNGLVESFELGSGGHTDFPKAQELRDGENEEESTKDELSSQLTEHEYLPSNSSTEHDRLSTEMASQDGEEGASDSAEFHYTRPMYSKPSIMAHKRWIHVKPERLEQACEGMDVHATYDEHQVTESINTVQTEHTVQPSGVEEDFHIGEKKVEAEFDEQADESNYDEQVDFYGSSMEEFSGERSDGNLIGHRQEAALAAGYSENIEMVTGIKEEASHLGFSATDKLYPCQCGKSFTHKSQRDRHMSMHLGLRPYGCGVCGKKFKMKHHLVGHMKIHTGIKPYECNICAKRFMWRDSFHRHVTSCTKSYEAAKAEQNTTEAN
Summary of the method: as §1

[9] = molecular target: ZC3H18 (UniProt Q86VM9)
Summary of the method: as §1

[10] = molecular target: ZC3H8 (UniProt Q8N5P1)
Chain of ZC3H8 (Q8N5P1 whole entry, looked up): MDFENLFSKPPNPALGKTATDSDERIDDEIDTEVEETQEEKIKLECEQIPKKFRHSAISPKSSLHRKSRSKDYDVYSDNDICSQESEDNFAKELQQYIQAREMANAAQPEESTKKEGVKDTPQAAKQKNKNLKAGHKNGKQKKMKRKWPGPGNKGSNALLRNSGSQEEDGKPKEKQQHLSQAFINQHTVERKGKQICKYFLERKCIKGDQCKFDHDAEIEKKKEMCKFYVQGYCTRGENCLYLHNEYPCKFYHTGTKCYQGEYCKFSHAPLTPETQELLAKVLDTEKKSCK
Summary of the method: as §1

[11] = molecular target: ZC3HC1 (UniProt Q86WB0)
Chain of ZC3HC1 (Q86WB0 whole entry, looked up): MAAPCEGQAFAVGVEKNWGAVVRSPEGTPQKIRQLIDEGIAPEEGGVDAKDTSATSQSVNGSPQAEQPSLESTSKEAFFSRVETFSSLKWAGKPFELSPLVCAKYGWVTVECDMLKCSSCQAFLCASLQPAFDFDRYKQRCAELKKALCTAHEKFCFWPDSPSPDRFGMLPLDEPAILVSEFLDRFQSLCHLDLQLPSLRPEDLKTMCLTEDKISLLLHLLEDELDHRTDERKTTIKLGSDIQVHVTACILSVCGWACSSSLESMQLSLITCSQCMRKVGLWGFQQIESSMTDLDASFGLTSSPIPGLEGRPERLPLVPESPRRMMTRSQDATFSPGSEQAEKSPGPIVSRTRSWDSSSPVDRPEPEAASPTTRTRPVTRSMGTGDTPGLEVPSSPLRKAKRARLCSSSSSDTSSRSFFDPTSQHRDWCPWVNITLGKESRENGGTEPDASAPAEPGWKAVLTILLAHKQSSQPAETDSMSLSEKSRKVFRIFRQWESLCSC
Summary of the method: as §1

[12] = molecular target: ZCCHC9 (UniProt Q8N567)
Chain of ZCCHC9 (Q8N567 whole entry, looked up): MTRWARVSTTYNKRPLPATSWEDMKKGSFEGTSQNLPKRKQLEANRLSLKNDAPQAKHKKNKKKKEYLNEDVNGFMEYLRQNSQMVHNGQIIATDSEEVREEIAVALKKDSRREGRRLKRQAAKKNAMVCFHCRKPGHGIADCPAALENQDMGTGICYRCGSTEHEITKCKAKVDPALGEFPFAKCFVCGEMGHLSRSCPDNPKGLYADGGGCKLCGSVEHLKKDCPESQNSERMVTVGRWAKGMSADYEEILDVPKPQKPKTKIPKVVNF
Summary of the method: as §1

[13] = molecular target: ZDHHC17 (UniProt Q8IUH5)
Chain of ZDHHC17 (Q8IUH5 whole entry, looked up): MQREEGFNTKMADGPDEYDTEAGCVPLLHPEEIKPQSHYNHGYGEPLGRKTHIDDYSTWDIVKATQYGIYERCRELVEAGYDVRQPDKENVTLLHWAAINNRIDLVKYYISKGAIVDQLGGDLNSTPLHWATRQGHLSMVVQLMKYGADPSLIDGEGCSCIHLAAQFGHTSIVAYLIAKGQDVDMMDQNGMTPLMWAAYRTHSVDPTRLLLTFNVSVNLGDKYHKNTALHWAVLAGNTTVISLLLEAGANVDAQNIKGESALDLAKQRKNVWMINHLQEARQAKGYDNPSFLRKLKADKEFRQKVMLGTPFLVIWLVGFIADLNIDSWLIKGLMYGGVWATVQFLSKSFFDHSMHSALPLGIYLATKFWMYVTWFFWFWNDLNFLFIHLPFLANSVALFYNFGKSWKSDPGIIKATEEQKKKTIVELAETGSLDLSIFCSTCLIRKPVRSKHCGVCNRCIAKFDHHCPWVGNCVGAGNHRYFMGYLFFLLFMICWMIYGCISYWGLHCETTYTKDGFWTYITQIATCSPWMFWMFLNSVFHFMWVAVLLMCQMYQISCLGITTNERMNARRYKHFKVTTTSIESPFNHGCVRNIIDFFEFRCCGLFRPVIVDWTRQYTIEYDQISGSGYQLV
Summary of the method: as §1

[14] = molecular target: ZDHHC20 (UniProt Q5W0Z9)
Summary of the method: as §1

[15] = molecular target: ZDHHC5 (UniProt Q9C0B5)
Chain of ZDHHC5 (Q9C0B5 whole entry, looked up): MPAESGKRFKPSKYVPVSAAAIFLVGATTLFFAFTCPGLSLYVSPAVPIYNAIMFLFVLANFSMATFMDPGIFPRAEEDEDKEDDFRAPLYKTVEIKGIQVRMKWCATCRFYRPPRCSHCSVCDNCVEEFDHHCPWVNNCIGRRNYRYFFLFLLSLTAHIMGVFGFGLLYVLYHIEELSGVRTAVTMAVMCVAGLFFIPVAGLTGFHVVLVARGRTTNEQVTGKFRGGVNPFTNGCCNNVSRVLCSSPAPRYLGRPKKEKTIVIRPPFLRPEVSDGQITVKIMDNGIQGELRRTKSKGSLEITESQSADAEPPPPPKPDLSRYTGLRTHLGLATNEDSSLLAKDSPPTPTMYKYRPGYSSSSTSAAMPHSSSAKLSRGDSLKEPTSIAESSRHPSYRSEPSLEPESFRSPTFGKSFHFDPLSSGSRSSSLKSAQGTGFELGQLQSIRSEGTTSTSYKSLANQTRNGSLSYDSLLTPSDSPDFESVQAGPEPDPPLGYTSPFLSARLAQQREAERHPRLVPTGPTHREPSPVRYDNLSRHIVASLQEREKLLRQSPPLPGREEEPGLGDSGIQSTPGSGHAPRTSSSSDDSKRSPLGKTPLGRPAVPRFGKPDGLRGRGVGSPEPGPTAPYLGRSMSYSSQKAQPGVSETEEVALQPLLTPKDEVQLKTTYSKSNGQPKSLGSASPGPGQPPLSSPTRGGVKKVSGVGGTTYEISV
Summary of the method: as §1

[16] = molecular target: ZDHHC7 isoform 2 (UniProt Q9NXF8)
Summary of the method: as §1

[17] = molecular target: ZBTB17 isoform 2 (UniProt Q13105)
Summary of the method: as §1

[18] = molecular target: ZDHHC8 isoform 3 (UniProt Q9ULC8)
Chain of ZDHHC8 isoform 3 (Q9ULC8 whole entry, looked up, canonical isoform): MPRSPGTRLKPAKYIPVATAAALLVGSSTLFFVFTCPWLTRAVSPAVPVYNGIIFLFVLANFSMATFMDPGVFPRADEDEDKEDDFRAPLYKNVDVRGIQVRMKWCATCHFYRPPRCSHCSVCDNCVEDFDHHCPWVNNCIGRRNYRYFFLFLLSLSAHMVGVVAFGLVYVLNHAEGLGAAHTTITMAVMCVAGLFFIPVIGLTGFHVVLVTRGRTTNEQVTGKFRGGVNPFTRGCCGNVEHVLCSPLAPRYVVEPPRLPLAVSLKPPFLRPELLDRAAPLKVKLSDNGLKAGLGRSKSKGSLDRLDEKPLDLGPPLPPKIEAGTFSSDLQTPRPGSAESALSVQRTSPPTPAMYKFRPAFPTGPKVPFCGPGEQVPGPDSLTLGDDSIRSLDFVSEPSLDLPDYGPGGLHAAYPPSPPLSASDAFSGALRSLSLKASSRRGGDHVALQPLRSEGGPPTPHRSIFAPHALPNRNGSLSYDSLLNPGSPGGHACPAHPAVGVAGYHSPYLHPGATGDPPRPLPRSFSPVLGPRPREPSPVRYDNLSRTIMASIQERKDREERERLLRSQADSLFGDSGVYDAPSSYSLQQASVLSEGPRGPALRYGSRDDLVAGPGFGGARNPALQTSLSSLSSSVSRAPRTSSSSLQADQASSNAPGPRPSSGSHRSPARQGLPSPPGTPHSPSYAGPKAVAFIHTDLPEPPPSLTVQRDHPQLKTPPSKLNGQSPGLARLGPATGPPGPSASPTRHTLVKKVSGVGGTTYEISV
Summary of the method: as §1

[19] = molecular target: ZDHHC6 (UniProt Q9H6R6)
Chain of ZDHHC6 (Q9H6R6 whole entry, looked up): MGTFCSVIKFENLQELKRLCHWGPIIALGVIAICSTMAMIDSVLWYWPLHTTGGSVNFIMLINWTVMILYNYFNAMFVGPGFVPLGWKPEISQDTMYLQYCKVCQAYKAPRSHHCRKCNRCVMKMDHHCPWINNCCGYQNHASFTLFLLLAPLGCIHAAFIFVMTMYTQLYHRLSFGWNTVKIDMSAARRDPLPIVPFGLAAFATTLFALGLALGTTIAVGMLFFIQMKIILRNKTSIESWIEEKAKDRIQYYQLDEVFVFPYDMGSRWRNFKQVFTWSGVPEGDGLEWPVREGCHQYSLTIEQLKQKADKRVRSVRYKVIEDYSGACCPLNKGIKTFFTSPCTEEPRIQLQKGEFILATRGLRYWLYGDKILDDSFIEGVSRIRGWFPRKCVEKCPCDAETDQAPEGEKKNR
Summary of the method: as §1

Measured: log2 fold change

Chain of YWHAB (P31946 whole entry, looked up): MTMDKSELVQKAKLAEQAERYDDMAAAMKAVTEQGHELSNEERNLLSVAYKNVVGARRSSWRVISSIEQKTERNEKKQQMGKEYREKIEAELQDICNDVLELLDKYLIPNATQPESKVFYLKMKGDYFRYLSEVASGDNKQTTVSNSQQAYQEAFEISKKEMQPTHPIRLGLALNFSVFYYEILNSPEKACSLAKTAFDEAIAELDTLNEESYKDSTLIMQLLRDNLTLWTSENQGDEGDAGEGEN

CC(C)C[C@@H](C=O)NC(=O)[C@H](CC(C)C)NC(=O)[C@H](CC(C)C)NC(=O)OCc1ccccc1
inactive: [1] -0.003 | [2] -0.184 | [3] 0.019 | [4] -0.098 | [5] 0.091 | [6] -0.045 | [7] -0.013 | [8] 0.05 | [9] -0.042 | [10] 0.045 | [11] -0.101 | [12] 0.305 | [13] -0.057 | [14] -0.153 | [15] -0.029 | [16] -0.069

O=C(O)c1ccc2c(c1)nc(Nc1cccc(Cl)c1)c1ccncc12 [silmitasertib]
inactive: [1] -0.014 | [2] 0 | [3] -0.065 | [4] -0.078 | [5] 0.057 | [6] 0.053 | [17] 0.023 | [7] 0.104 | [9] 0.135 | [10] 0.035 | [11] 0.06 | [12] 0.095 | [13] 0.025 | [14] 0.08 | [15] 0.101

O=C(Nc1cccc(Nc2ncc(Br)c(NCCc3cnc[nH]3)n2)c1)N1CCCC1
inactive: [1] 0.006 | [2] -0.089 | [3] -0.031 | [4] 0.011 | [5] -0.065 | [6] 0.001 | [17] -0.014 | [7] 0.107 | [8] -0.052 | [9] -0.126 | [10] 0.038 | [11] -0.078 | [12] 0.08 | [13] 0.011 | [14] -0.025 | [15] -0.076 | [16] 0.028 | [18] 0.06

CCCCN(Cc1ccc(C(=O)NO)cc1)C(=O)Nc1ccccc1 [Nexturastat A]
inactive: [1] -0.048 | [2] -0.063 | [3] 0.34 | [4] -0.051 | [5] 0.069 | [6] 0.005 | [7] 0.106 | [8] -0.203 | [9] 0.11 | [10] 0.106 | [11] -0.106 | [12] 0.311 | [13] -0.086 | [14] -0.149 | [15] -0.001 | [19] -0.06 | [16] 0.052 | [18] -0.151

O=C1NC(=NCc2cccs2)S/C1=C\c1ccc2ncccc2c1
inactive: [1] 0.023 | [2] -0.201 | [3] -0.13 | [4] -0.154 | [5] -0.014 | [6] 0.042 | [7] -0.024 | [8] -0.081 | [9] 0.003 | [10] -0.062 | [11] 0.077 | [12] -0.035 | [13] 0.064 | [14] -0.125 | [15] 0.091 | [16] 0.161

CCN(CCCOc1ccc2c(Nc3cc(CC(=O)Nc4cccc(F)c4)[nH]n3)ncnc2c1)CCOP(=O)(O)O [barasertib]
inactive: [1] 0.003 | [2] 0.006 | [3] 0.114 | [4] -0.002 | [5] -0.01 | [6] 0.049 | [17] -0.048 | [7] -0.043 | [8] -0.105 | [9] -0.05 | [10] -0.075 | [11] 0.108 | [12] -0.094 | [13] 0.067 | [14] 0.022 | [15] -0.001 | [18] 0.028

O=C1NC(=O)C(c2cnc3ccccn23)=C1c1cn2c3c(cc(F)cc13)CN(C(=O)N1CCCCC1)CC2
inactive: [1] -0.04 | [2] -0.095 | [3] -0.239 | [4] -0.025 | [5] -0.013 | [6] -0.043 | [7] -0.226 | [8] 0.196 | [9] 0.03 | [10] 0 | [11] -0.132 | [12] 0.229 | [13] 0.043 | [14] 0.079 | [15] -0.014 | [19] 0.089 | [16] -0.021 | [18] 0.029

Cc1ccc(NC(=O)c2cccc(N(C)C)c2)cc1NC(=O)c1ccc(O)cc1
inactive: [1] -0.008 | [2] -0.023 | [3] 0.082 | [4] 0.011 | [5] -0.012 | [6] -0.047 | [7] 0.101 | [8] 0.141 | [9] -0.02 | [10] 0.03 | [11] -0.209 | [12] 0.062 | [13] 0.01 | [14] 0.085 | [15] -0.007 | [16] 0.014

COc1cccc2cc(-c3nc([C@H]4CC[C@H](C(=O)O)CC4)n4ncnc(N)c34)[nH]c12
inactive: [1] 0.014 | [2] -0.098 | [3] 0.187 | [4] -0.052 | [5] 0.009 | [6] -0.059 | [17] -0.006 | [7] 0.129 | [9] 0.014 | [10] -0.02 | [11] 0.032 | [12] -0.121 | [13] 0.003 | [14] 0.11 | [15] -0.007

Fc1ccc(Cl)cc1-c1nc(Nc2ccncc2)c2nccnc2n1
inactive: [1] 0.048 | [2] 0.146 | [3] 0.099 | [4] 0.081 | [5] 0.073 | [6] -0.011 | [7] -0.022 | [8] -0.194 | [9] -0.134 | [10] -0.275 | [11] 0.128 | [12] -0.378 | [13] -0.006 | [14] 0.152 | [15] -0.002 | [19] -0.083 | [16] 0.093 | [18] 0.028

COc1cc(C(=O)O)ccc1NC(=O)[C@@H]1N[C@@H](CC(C)(C)C)[C@](C#N)(c2ccc(Cl)cc2F)[C@H]1c1cccc(Cl)c1F [idasanutlin]
inactive: [1] -0.053 | [2] -0.084 | [3] -0.061 | [4] -0.026 | [5] 0.077 | [6] -0.235 | [7] 0.026 | [8] 0.002 | [9] 0.23 | [10] 0.109 | [11] -0.012 | [12] 0.139 | [13] -0.048 | [14] -0.014 | [15] -0.111 | [16] -0.013

NC1(Cc2ccc(Cl)cc2)CCN(c2ncnc3[nH]ccc23)CC1
inactive: [1] 0.028 | [2] 0.029 | [3] 0.07 | [4] 0.059 | [5] 0.066 | [6] 0.008 | [17] -0.199 | [7] 0.024 | [8] -0.053 | [9] -0.124 | [10] -0.01 | [11] 0.019 | [12] -0.1 | [13] 0.022 | [14] 0.059 | [15] 0.071 | [16] 0 | [18] 0.063

CN1CCc2c(c3ccccc3n2Cc2ccc(C(=O)NO)cc2)C1 [Tubastatin A]
inactive: [1] -0.014 | [2] -0.026 | [3] 0.102 | [4] -0.004 | [5] -0.011 | [6] -0.007 | [17] 0.049 | [7] -0.132 | [8] -0.018 | [9] 0.129 | [10] -0.034 | [11] 0.07 | [12] 0.103 | [13] -0.012 | [14] 0.02 | [15] 0.051 | [16] -0.003 | [18] 0.058

O=C1c2ccccc2-c2n[nH]c3cccc1c23
inactive: [1] 0.001 | [2] 0.089 | [3] 0.008 | [4] 0.045 | [5] -0.07 | [6] 0.03 | [7] 0.006 | [8] -0.161 | [9] -0.211 | [10] -0.001 | [11] -0.032 | [12] -0.009 | [13] -0.021 | [14] -0.044 | [15] -0.054 | [16] 0.01

COc1cc2nc(-c3cc(F)ccc3O)nc(N[C@@H]3CNC[C@H]3C(C)(C)O)c2cc1OC
active: [5] -0.268
inactive: [1] -0.062 | [2] -0.148 | [3] 0.028 | [4] -0.163 | [6] 0.045 | [7] 0.022 | [9] -0.066 | [10] 0.05 | [11] 0.013 | [12] -0.006 | [13] 0.029 | [14] -0.086 | [15] 0.117 | [19] 0.018 | [16] -0.012

Cn1cc(-c2ccc3c(c2)CCN3C(=O)Cc2cccc(C(F)(F)F)c2)c2c(N)ncnc21
inactive: [1] 0.005 | [2] 0.124 | [3] 0.102 | [4] 0.052 | [5] 0.004 | [6] 0.04 | [7] 0.122 | [8] 0.023 | [9] -0.03 | [10] -0.084 | [11] 0.014 | [12] -0.074 | [13] 0.018 | [14] -0.036 | [15] -0.02 | [16] -0.088
